Nrf2 block: Nrf2 pathway inhibition | A549 ARE-Fluc reporter, luciferase luminescence, 18-24 h | Potency, µM (titrated, usually from 46 µM), for inactives: top-dose activity change, negative = inhibition, actives largely listed as inhibitors | 360,000 tested, 2.1% active | AID 504444; also: % is scaled to controls: 0 for no effect and ±100 for the full control effect; nearly all actives have a fitted effect of over 60% in size
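Quantitative HTS in A549 cells stably bearing an antioxidant response element-firefly luciferase construct. Inhibition of Nrf2-driven transcription was scored by luminescence after 18-24 h of compound exposure at 37 °C.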
PINK1 modulator: changes PINK1 expression. PINK1 immunofluorescence, high-content cytometry, 24 h. Potency, µM (highest dose often 76.6 µM), without a hit: at the top dose activation (PINK1 increase), usual class: activators. 410,000 tested, 0.2% active. AID 624263; active = well fitted activation curve with a large enough effect; inconclusive = small, poorly fitted or top-dose-only effect; cell line not stated here; also: % of control where 0% means no effect; nearly all actives have a fitted effect of over 65% in size
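Readout is PINK1 immunofluorescence, quantified alongside mitochondrial, cell and nuclear markers by laser-scanning microplate cytometry. Cells from a stable line were exposed to compound titrations (5 concentrations) for 24 hours, with CCCP controls.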
Nrf2 ARE act: activates Nrf2 signaling; AREc32 ARE-luciferase reporter (MCF7-derived line), luminescence, 24 h; Potency, µM (doses to about 46.1 µM), for inactives: top-dose activation, actives largely listed as activators; 410,000 tested, 0.31% active; AID 624171; also: % of control where 0% means no effect; nearly all actives have a fitted effect of over 65% in size
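Nrf2 activation is followed as ARE-luciferase induction in the AREc32 line after one day of compound treatment; luminescence is read with Steady-Glo.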
A549 viability: counter-screen for Nrf2 inhibitors: cytotoxicity in A549 cells | A549 ARE-Fluc cells, CellTiter-Fluor viability, 18-24 h | Potency, µM (doses to about 46 µM), inactives show top-dose activity change, negative = cytotoxicity, usual class: inhibitors | 390,000 tested, 0.16% active; also: % is scaled to controls: 0 for no effect and ±100 for the full control effect
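Cytotoxicity counterscreen: CellTiter-Fluor fluorescence was measured in A549 ARE_Fluc cells after 18-24 h of compound exposure in a concentration series. The subsequent BugLite luminescent read reports ARE-luciferase activity.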
Epigenetic reg: epigenetic control regulation, reporter derepression; murine LDR cells, GFP reporter derepression, 30 h; Potency, µM (titrated, usually from 53.9 µM), without a hit: top-dose GFP activation, most hits filed as activators; 280,000 tested, 0.2% active; AID 1865; also: % of control where 0% means no effect; nearly all actives have a fitted effect of over 60% in size
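Murine LDR cells bearing a silenced CMV-driven GFP reporter were exposed to compound for 30 h at 37 C. After PBS washes, GFP-positive cells (20-120 um objects) counted by laser-scanning microplate cytometry.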
The depositor's hits bear a star; u = inconclusive; x = no result shown; [ ] = remark or other dose. An excerpt weighted towards active compounds, which were near 2.4% of everything screened. Unless noted, calls follow the shape of the dose curve; as a rule, active = well fitted curve in the direction sought with a large enough effect; inconclusive = small, poorly fitted or top-dose-only effect, or another doubt; inactive = no such curve, though single readings can be large; an effect the other way counts as inactive or inconclusive. Potency is read from the fitted curve at half-maximal effect.

SMILES	Nrf2 block	PINK1 modulator	Nrf2 ARE act	A549 viability	Epigenetic reg
CC(C)NC(=O)Cn1ccc2cc(S(=O)(=O)N3CCCCCC3)ccc21	-1.3%	2.5%	-0.3%	7.4%	-0.5%
CSc1ccc(CCNc2ncnc3onc(C)c23)cc1	7.31µM*	0.3%	2.0%	4.1%	-2.9%
O=[S+]([O-])(c1ccc2c(c1)OCCO2)N1CCN([S+](=O)([O-])c2cc(Cl)ccc2F)CC1	-8.3%	x	x	0.1%	x
O=C(CSc1cn(CCNC(=O)c2ccc3ccccc3c2)c2ccccc12)NCc1ccco1	23.1µM*	0.4%	6.4%	-26.6%	-0.8%
CCOc1cc(/C=C2/C(=O)ON=C2C)ccc1OCc1ccccc1F	4.11µM*	x	2.0%	u	-0.9%
Cc1ccc(NC(=O)CCCN2C(=O)c3cccc4cccc(c34)C2=O)cc1	14.6µM*	4.5%	-0.5%	u	4.3%
O=C(c1nn(Cc2ccccc2)c(=O)c2ccccc12)N1CCc2ccccc2C1	23.1µM*	-3.2%	0.3%	u	-0.8%
CC(=O)NCC(=O)NCC1Cc2cc(C)cc(-c3ccccn3)c2O1 (stereo unspecified)	x	0.7%	x	x	x
O=C1CCCC2=C1C(c1ccccc1Cl)N=C(Nc1nc3ccccc3o1)N2 (stereo unspecified)	-6.5%	x	x	-1.0%	x
OCCC#Cc1c(-c2ccsc2)sc2ccccc12	6.7%	-0.5%	2.51µM*	4.6%	x
O=C(Nc1nccs1)C1CCN(S(=O)(=O)c2ccc(F)cc2)CC1	10.9%	2.1%	0.3%	2.3%	x
COc1c(C(=O)Nc2nnc(C3CC3)s2)csc1Cl	u	0.4%	8.91µM*	13.1%	x
CCOc1ccc(NS(=O)(=O)c2ccc(C)c(C(=O)O)c2)cc1	x	x	x	x	5.3%
COc1cccc(-c2nc(=S)c3c(o2)CCCC3)c1	16.6%	1.9%	11.2µM*	-0.6%	-0.3%
Cc1ccc2c(C(=O)CN3CCN(c4ccccc4)CC3)c(C)[nH]c2c1	x	17.2%	-0.2%	-3.7%	4.8%
FC(F)(F)c1cccc(-c2nc(-c3ccncc3)no2)c1	u	3.7%	11.2µM*	-0.5%	x
O=C(Nc1nc(-c2cc(F)ccc2F)cs1)C1=NN(c2ccccc2)C(=O)CC1	8.4%	-2.5%	11.3%	-1.2%	3.3%
Cc1nn(-c2ccccc2)c(C)c1/C=N/NC(=O)c1cc(C23CC4CC(CC(C4)C2)C3)[nH]n1	13µM*	-1.0%	4.0%	u	0.9%
Cc1onc(-c2c(F)cccc2Cl)c1C(=O)Nc1cc(S(=O)(=O)N2CCCCC2)ccc1O	u	15.8µM*	-0.1%	u	x
CC(C)(C)OC(=O)NCc1nnc(-c2nc3ccccc3[nH]2)o1	13.7%	x	x	-4.0%	x
COc1ccc(OC)c(-c2cc(C3CCN(c4cc(Cl)nc(N)n4)CC3)[nH]n2)c1	u	0.2%	1.6%	-17.4%	-1.3%
O=C(CCc1ccccc1)NC(NC(=S)Nc1ccc(Br)cc1)C(Cl)(Cl)Cl (stereo unspecified)	9.2µM*	0.3%[38.3 µM]	7.6%	u	3.4%
CCN(Cc1ccccc1)c1ccc(/C=N/NC(=O)c2cccc(S(=O)(=O)N3CCOCC3)c2)cc1	11.6µM*	3.8%	2.8%	-21.7%	1.0%
CC1CCCCN1S(=O)(=O)c1cccc2cccnc12 (stereo unspecified)	11.3%	2.2%	-0.2%	-5.8%	0.8%
COc1ccccc1/C=C/c1cnccn1	x	0.9%	x	x	x
SMILES	Nrf2 block	PINK1 modulator	Nrf2 ARE act	A549 viability	Epigenetic reg
COCC(C)N=C1NN=C(c2cc(C)n(Cc3ccccc3Cl)c2C)CS1 (stereo unspecified)	u	35.5µM*	0.0%	-19.8%	-2.5%
O=C(Nc1ccccc1)C1=C[C@@H](c2ccc(Br)cc2)C[C@@H](OCc2ccc(CO)cc2)O1	18.4µM*	-0.2%	6.9%	-11.4%	-1.3%
Cc1ccc(-n2ncc3c(NCc4cccnc4)ncnc32)c(C)c1	9.2µM*	5.1%	-0.4%	-13.2%	-1.0%
COc1ccc(-n2ncc(C(=O)N3CCN(Cc4ccccc4)CC3)c2C2CCN(C(=O)OC(C)(C)C)CC2)cc1	1.3%	0.6%	-0.2%	-11.5%	-0.2%
CCSc1ncc(Cl)c(C(=O)Nc2ccc(S(=O)(=O)N3CCC(C)CC3)cc2)n1	u	0.2%	-1.0%	15.6%	0.0%
COc1ccc(C2=CC3=C(Br)C(=O)C(C)(OC(=O)c4ccc(Cl)nc4)C(=O)C3=CO2)cc1 (stereo unspecified)	14.2%	14.1µM*	4.5%	-0.7%	-1.1%
Cc1cccc2cc(CNCCCN3CCCC3=O)c(N3CCN4CCCC4C3)nc12 (stereo unspecified)	x	1.0%	x	x	x
Cc1cccc(NC(=S)NNc2ncc(C(F)(F)F)cc2Cl)c1	u	20µM*	-1.0%	-3.5%	-3.0%
COc1ccc(-c2ccc(C(=O)N3CCc4c(cnc(C)c4CNS(=O)(=O)N(C)C)C3)o2)cc1	x	-0.5%	x	x	x
Cc1nc2ccccc2c2oc(C(=O)NCC3COc4ccccc4O3)cc12 (stereo unspecified)	16.4µM*	3.8%	-0.7%	-24.5%	-1.0%
O=C(CN1CCOCC1)Nc1nc(-c2ccc3c(c2)CCN3S(=O)(=O)c2ccccc2)cs1	u	0.7%	4.6%	-14.2%	-1.0%
O=C(O)CCc1cccc2ccccc12	x	0.3%	x	x	x
O=c1cc(-c2cccc(Br)c2)oc2cccc(O)c12	22.7%	0.2%	2µM*	-1.3%	0.0%
Fc1ccc(N2CCN(C(=S)NCC3CCCO3)CC2)cc1 (stereo unspecified)	-23.6%	1.1%	-0.5%	3.6%	0.3%
NC(=O)c1ccccc1NC(=S)NC(=O)c1ccc(Br)o1	u	0.0%	14.1µM*	0.1%	-0.9%
CC(=O)c1ccc(NC(=O)CCCN2C(=O)/C(=C/C(C)=C/c3ccccc3)SC2=S)cc1	-14.6%	22.4µM*	-0.7%	-16.5%	1.1%
CO[C@H]1[C@H](NC(=O)c2ccco2)c2ccccc2C12CCN(Cc1cnc(N(C)C)s1)CC2	x	1.4%	x	x	x
CC(=O)C1CCC2C3CCC4=CC(=O)CCC4(C)C3(Br)C(=O)CC12C (stereo unspecified)	0.8%	2.3%	0.7%	-4.5%	x
Cc1ccc2nc(-c3ccncc3)c(Nc3ccc(C(C)C)cc3)n2c1	3.0%	-2.1%	1.1%	-1.3%	0.4%
CCc1ccc(CNC(=O)c2cc3c(C)nc4ccccc4c3o2)cc1	14.6µM*	u	2.6%	-25.3%	-0.8%
Cc1cc(C)cc(NC(=O)C2CC23CCN(Cc2ccc4ncccc4c2)CC3)c1 (stereo unspecified)	x	-0.1%	x	x	x
COC(=O)[C@H](Cc1ccccc1)NC(=O)O[C@@H]1C(=O)c2ccc(OC)cc2O[C@H]1c1cccc(C(F)(F)F)c1	x	x	x	x	1.1%
Cc1ccc(NS(=O)(=O)c2cc([N+](=O)[O-])ccc2N/N=C/c2sc(N3CCOCC3)nc2-c2ccccc2)c(C)c1	-8.1%	13.4%	-0.7%	-15.4%	31.6µM*
COc1ccccc1CNC(=O)c1ccc2c(c1)sc1nc(-c3ccc(F)cc3)cn12	7.9%	0.1%	3.9%	8.0%	0.0%
O=C(NCc1cccs1)C(=O)NCC(c1ccco1)N1CCN(c2ccccc2F)CC1 (stereo unspecified)	20.6µM*	0.8%	-0.2%	10.3%	-0.1%
O=S(=O)(c1ccc(NC(=S)N2CCN(c3ccc(O)cc3)CC2)cc1)N1CCOCC1	11.6µM*	1.0%	0.5%	-17.9%	-0.5%
CN(Cc1ccccc1)/[N+]([O-])=N/Oc1ccc([N+](=O)[O-])cc1[N+](=O)[O-]	x	0.5%	x	x	x

Screening results: PubChem BioAssay, National Center for Advancing Translational Sciences (NCATS)
